The list is not random: actives were taken first. Their share in the collection is about 3.3%.
HTT aggregate: qHTS Multiplex Assay to Identify Dual Action Probes in a Cell Model of Huntington: Aggregate Formation (GFP); Potency, µM (top dose mostly 46.1 µM), hits mostly inhibitors; PC12 HttQ103-GFP aggregates, Acumen cytometry, 40 h; AID 1688, 2009; 1.1% of 220,000 active; also: nearly all actives have a fitted effect of over 60% in size
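Quantitative HTS on tebufenozide-induced (100 nM) PC12 cells stably expressing polyQ103 Huntingtin exon 1–GFP. Reduction of bright GFP aggregates, detected by laser scanning cytometry after lysis, identified actives across the titration.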
PNC assembly inh: High Content Assay for Compounds that inhibit the Assembly of the Perinucleolar Compartment; PC3M PTB-GFP, PNC prevalence imaging, 16 h; active compounds read low; activity change (PNC), negative = inhibition, % at 10 µM; 3.1% of 140,000 active;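 active = readout at or below -70, meaning at least 70% loss of cells showing the perinucleolar compartment, a nuclear body marking cancer cells; inconclusive = readout between -30 and a set limit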
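Read-out is percentage of cells bearing a perinucleolar compartment, from automated 20x imaging of fixed, Hoechst-stained PC3M PTB-GFP cells. Cells were seeded 4 h, then exposed 16 h to compound (23 nl of library stock) in duplicate plates.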
IMPase inh: qHTS Assay for Identifying the Cell-Membrane Permeable IMPase Inhibitors; inhibition (IP1 accumulation), % at 46.1 µM; CHO-M1 cells, IP1 accumulation, HTRF TR-FRET ratio; 120,000 tested, under 10 active; active = well fitted curve in the direction sought with a large enough effect in the signal ratio, not every such curve was filed as active; inconclusive = small, poorly fitted or top-dose-only effect, or a change in a side signal; inactive = no such curve, though single readings can be large or run the other way; the % refers to the signal ratio;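 also: cells stimulated with carbachol in lithium chloride buffer; higher means more IMPase inhibition seen as more IP1 and lower FRET ratio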
Target sequence (P97697 whole entry, looked up): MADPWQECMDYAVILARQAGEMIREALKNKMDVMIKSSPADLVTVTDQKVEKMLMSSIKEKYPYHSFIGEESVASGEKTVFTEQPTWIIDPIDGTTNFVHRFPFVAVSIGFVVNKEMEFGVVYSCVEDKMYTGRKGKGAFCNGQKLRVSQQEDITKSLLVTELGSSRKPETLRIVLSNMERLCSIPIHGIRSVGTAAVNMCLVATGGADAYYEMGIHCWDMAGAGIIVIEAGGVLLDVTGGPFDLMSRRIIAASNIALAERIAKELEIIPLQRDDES
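Carbachol-driven Gq signalling in CHO-M1 cells (2000/well) generates IP1. Compounds that block IMPase raise IP1 and so reduce the FRET signal from Eu-anti-IP1 and d2-IP1 after a 10 min room-temperature lysis.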
NPSR antag: qHTS Assay for Antagonists of the Neuropeptide S Receptor: cAMP Signal Transduction | Q6W5P4 | CHO-NPSR cells, cAMP TR-FRET, antagonist mode | Potency, µM (highest dose often 38.3 µM), hits mostly inhibitors | 1% of 220,000 active | AID 1461, 2008; also: nearly all actives have a fitted effect of over 50% in size
Target sequence (Q6W5P4 whole entry, looked up): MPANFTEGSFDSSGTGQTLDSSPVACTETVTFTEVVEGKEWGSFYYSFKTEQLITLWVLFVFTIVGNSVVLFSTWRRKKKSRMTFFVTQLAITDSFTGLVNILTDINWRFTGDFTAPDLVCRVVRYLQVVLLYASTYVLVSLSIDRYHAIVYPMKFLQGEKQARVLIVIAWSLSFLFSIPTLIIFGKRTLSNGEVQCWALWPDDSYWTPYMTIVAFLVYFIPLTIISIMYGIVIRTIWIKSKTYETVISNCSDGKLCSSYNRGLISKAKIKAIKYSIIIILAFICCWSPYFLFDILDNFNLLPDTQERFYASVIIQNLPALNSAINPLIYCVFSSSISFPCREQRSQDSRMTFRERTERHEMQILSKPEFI
ALOX12 inhib: qHTS Assay for Inhibitors of 12-hLO (12-human lipoxygenase) | Potency, µM (top dose mostly 57.1 µM), actives largely listed as inhibitors | purified 12-hLO, xylenol orange hydroperoxide absorbance | 0.12% of 150,000 active | AID 1452, 2008; also: nearly all actives have a fitted effect of over 55% in size
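150 nM 12hLO, 25 mM Hepes pH 7.0 + 0.01% Triton X-100; cpd preinc 15 min RT; 40 uM arachidonic acid, 30 min RT; Fe-XO 30 min; A573/A405 ratio as read-out.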
HTT ATP protect: qHTS Multiplex Assay to Identify Dual Action Probes in a Cell Model of Huntington: Cytoprotection (ATP); 0.14% of 230,000 active; Potency, µM (top dose mostly 56.4 µM), hits mostly activators; PC12 HTT-Q103 induced, cytoprotection, ATP luminescence, 40 h; also: nearly all actives have a fitted effect of over 45% in size
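ATP quantification (ATPlite) reports survival of PC12 cells in which tebufenozide, 100 nM final, switches on Htt exon 1 with 103 glutamines linked to GFP; compounds are titrated.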
Numbers stand for hits; i = inactive; ? = inconclusive; nt = no result given; ! = not confirmed by another sample; [ ] = another dose, or the depositor's remark. Unless noted, calls follow the shape of the dose curve; as a rule, active = well fitted curve in the direction sought with a large enough effect; inconclusive = small, poorly fitted or top-dose-only effect, or another doubt; inactive = no such curve, though single readings can be large; an effect the other way counts as inactive or inconclusive.

SMILES	HTT aggregate	PNC assembly inh	IMPase inh	NPSR antag	ALOX12 inhib	HTT ATP protect
Cc1ccc2c(c1)C(=O)C(=O)N2CC(=O)Nc1ccc(N2CCOCC2)cc1	i[9.22 µM]	nt	nt	i	nt	i[10 µM]
Nc1c(O)cccc1C(=O)C[C@@H](N)C(=O)O	nt	nt	i	nt	i	i
Cc1cc(C)c(S(=O)(=O)N(C)CC(N)=O)c(C)c1	i	-85	i	i	i	i[10 µM]
Cc1ccccc1NC(=S)NCCO	i	nt	nt	i	nt	i
O=C(NC(=S)Nc1cccc(Cl)c1N1CCCCC1)c1cccs1	i	-108	i	?	?	i
Cc1nn(C)c(Cl)c1NC(=O)OCc1ccc(Cl)cc1Cl	7.94µM	i	i	i	i	i
O=C1c2cccc3c([N+](=O)[O-])ccc(c23)C(=O)N1c1nccs1	13µM	i	i	10µM	i	i
COc1ccc(NC(=O)Nc2cc(C)ccc2OC)cc1	i	-82.3	i	i	i	i[10 µM]
C=CCOC(=O)N[C@@H](c1ccc(Br)cc1)C(C(C)=O)C(C)=O	nt	nt	nt	nt	nt	i
O=C(Nc1nc(-c2ccc(F)cc2)cs1)c1cnccn1	10µM	?	nt	i	i	i[10 µM]
O=c1cc(O)c2c(=O)n(-c3ccccc3)c3c(c2o1)CCCCCC3	i	-88	nt	i	i	i[10 µM]
COc1cc(CSc2nnnn2-c2ccc(C)cc2)cc(OC)c1OC	2.51µM	i	i	i	i	i[0.074 µM]
N#CNC(N)=Nc1ccc(Cl)cc1	nt	nt	nt	nt	i[11.4 µM]	i[10 µM]
Cc1c(Cl)cccc1NC(=O)CC1SCCNC1=O (stereo not drawn)	i	i	i	i	i	i[0.074 µM]
CCCSc1nnc2n(-c3ccc(OC)cc3)c(=O)c3c4c(sc3n12)COC(C(C)C)C4 (stereo not drawn)	nt	nt	i	nt	nt	nt
CCC(=O)C(C(=O)OC)[C@H](CCc1ccccc1)NC(=O)OC (stereo partly drawn)	nt	nt	nt	nt	i	i
C[C@@H]1CNCCN1S(=O)(=O)c1cccc2cnccc12	nt	nt	i	nt	i	12.6µM!
COc1ccc(S(=O)(=O)N[C@@H](Cc2ccccc2)C(=O)N2CC[C@@]3(O)CCCC[C@H]3C2)cc1	?	-87.7	i	i	i	i[0.074 µM]
CCOCCCN(Cc1ccco1)C(=O)c1cc2c(=O)[nH]c3ccc(C)cc3c2s1	i	-85.0	i	?	i	i
Cn1nc(C(=O)Nc2nc3ccccc3[nH]2)c2ccccc2c1=O	i	?	i	i	i	i[10 µM]
O=C1C=CC(=O)N1CCCCCCN1C(=O)C=CC1=O	5µM	?	i	?	i	i[10 µM]
Cn1c(N)c(C(=O)CSc2ncn[nH]2)c(=O)n(C)c1=O	i[9.22 µM]	nt	nt	i[7.67 µM]	nt	i[10 µM]
Cc1c(C#N)c(NC(=O)CCl)n(Cc2ccccc2)c1C	4µM	nt	nt	i	nt	i
O=C(Nc1cccc(F)c1)N1CCCC2(CCN(C(=O)c3cnccn3)CC2)C1	nt	nt	nt	nt	i	i
CCCCc1nc2ccccc2c(NC(=O)CN2CCCC2)c1CCC	i	-100.0	i	i	i	i[10 µM]
SMILES	HTT aggregate	PNC assembly inh	IMPase inh	NPSR antag	ALOX12 inhib	HTT ATP protect
O=c1c2c([N+](=O)[O-])cc([N+](=O)[O-])cc2sn1-c1ccc(Br)cc1	i	i	i	i	3.16µM	i[10 µM]
CC(=O)c1cc2c(cc1NC(=O)CN1CCN(c3cccc(C(F)(F)F)c3)CC1)OCO2	i	-100.0	?	i	i	i[10 µM]
CC1(C)C(=O)OC(/C=C/c2cccc([N+](=O)[O-])c2)C(C)(C)C1=O (stereo not drawn)	i[9.22 µM]	nt	nt	i	nt	i[10 µM]
O=C(NNc1ccc(C(F)(F)F)cc1[N+](=O)[O-])c1ccc(NS(=O)(=O)c2ccc(F)cc2)cc1	?	i	nt	10µM	?	i[10 µM]
O=C(c1cccs1)N1N=C(c2ccc(O)cc2)CC1c1ccccc1 (stereo not drawn)	i	i	nt	i	i	i[10 µM]
CC(=O)c1c(N2CCOCC2)nc(=S)n(-c2ccc([N+](=O)[O-])cc2)c1C	i[9.22 µM]	-113.4	i	i	i	i
CC(=O)c1ccc(Oc2ncnc3sccc23)cc1	i	nt	nt	i	nt	i
N/C(=N\OC(=O)c1ccc2ccccc2c1)c1ccccn1	i	nt	nt	i	nt	i[10 µM]
CC[C@@H]1[C@H]2CCCCN3[C@@H]2[C@@H](C[C@H]3[C@@H]2C[C@H](C)C(=O)O2)[C@@H]2[C@H]1OC(=O)[C@H]2C	nt	nt	nt	nt	nt	i
CCOC(=O)Cc1csc(NC(=O)C2C3C=CC(C3)C2C(=O)O)n1 (stereo not drawn)	i	-107	i	i	i	i[0.074 µM]
COc1ccc(C(NC(=O)c2cccnc2)c2cc(Cl)c3cccnc3c2O)cc1OC (stereo not drawn)	2.8µM	i	i	i	i	i
C[C@@]12C=CC(=O)C=C1CC[C@@H]1C2=CC[C@]2(C)[C@@H]1CC[C@H]2C(=O)CN1CCN(c2cc(N3CCCC3)nc(N3CCCC3)n2)CC1	nt	nt	i	nt	i	i[1.9 µM]
Cc1ccc(NC(=S)N(CCCN2CCCC2)Cc2cccn2Cc2ccc(Cl)cc2)cc1Cl	?	nt	nt	i	nt	i
O=C(c1ccc(S(=O)(=O)c2ccc(F)cc2)c([N+](=O)[O-])c1)N1CCCCCC1	?	-119.3	i	i	i	i[10 µM]
O=C1NC2=C(CCc3ccccc32)C(c2ccccc2)N1 (stereo not drawn)	i	-113	nt	i	i	nt
CCOC(=O)c1cc(CC)sc1NC(=O)c1ccc(N2CCOCC2)c([N+](=O)[O-])c1	i	i	?	i	i	?
COc1ccc(-c2nnc(SCCc3ccccc3)n2N)cc1	i	i	i	i	i	i[0.074 µM]
CSc1ncnc2c1ncn2C1OC(CO)C(O)C1O (stereo not drawn)	nt	nt	nt	nt	i	nt
CN1CCN(C(CNS(=O)(=O)c2ccc(F)cc2)c2cccnc2)CC1 (stereo not drawn)	i	-100	i	i	i	i[10 µM]
O=c1c2c(nc3nc(COc4ccccc4)[nH]n13)CCC2	i	-110	i	i	i	i[0.074 µM]
CC1CCCC(C)N1C(=O)c1cc2ncc(CCCl)cn2n1 (stereo not drawn)	i	-84	nt	i	i	nt
Cc1nnc(SCC(=O)NC2CC2)n1CC1CCCO1 (stereo not drawn)	i	nt	nt	i	nt	i
O=C(CN1CCCCC1)Nc1c2c(nc3ccccc13)N(c1ccccc1)CC2	i	nt	nt	7.94µM	nt	i[10 µM]
Cc1cc(Cl)ccc1N(CC(=O)NCc1ccc2c(c1)OCO2)S(C)(=O)=O	nt	nt	nt	i	nt	nt
Cc1cccc(-c2noc(-c3ccccc3C(=O)NCC3CCCO3)n2)c1 (stereo not drawn)	i	i	i	i	i	i[0.074 µM]
SMILES	HTT aggregate	PNC assembly inh	IMPase inh	NPSR antag	ALOX12 inhib	HTT ATP protect
N#Cc1cccc(-n2nnnc2-c2ccccn2)c1	11µM	i	i	i	i	i[10 µM]
CC(C)CCNC(=O)c1nnc(Cc2ccc(Cl)cc2)o1	i	-110.3	i	i	i	i
CCn1c(=S)[nH]c2scc(-c3cccs3)c2c1=O	?	nt	nt	10µM	nt	i[10 µM]
CC1(C)C(O)C=C[C@@]2(C)C1CC(=O)O[C@@]1(C)C3=CC(=O)OC(c4ccoc4)[C@]3(C)CCC21 (stereo partly drawn)	nt	nt	nt	nt	i	nt
O=C1c2cccc3c([N+](=O)[O-])ccc(c23)C(=O)N1c1ccc(Cl)cn1	?	i	i	5µM	i	i
Cn1c(SCc2ccc(Br)cc2)nnc1-c1cccs1	i	i	i	i	i	i[0.074 µM]
c1csc(C2CCCN2c2nc3nonc3nc2NC2CC2)n1 (stereo not drawn)	i[9.22 µM]	nt	nt	i	nt	i[10 µM]
CCOc1ccc2[nH]cc(C(=O)NCCCN3CCOCC3)c(=O)c2c1	i[9.22 µM]	nt	nt	i	nt	i[10 µM]
COc1ccc(-c2coc3ccc(O[C@@H]4O[C@@H](COC(C)=O)[C@@H](OC(C)=O)[C@@H](OC(C)=O)[C@H]4OC(C)=O)c(OC(C)=O)c3c2=O)cc1	nt	nt	nt	nt	nt	i
